# In PubChem BioAssay (EPA / NIEHS):
# Records with an inconclusive call do not appear. Active and inactive are the calls of the source. Rule for the calls: active = hit-call score of the fitted dose curve at least 0.9, where 1 is the maximum; inconclusive = response in the unintended direction; inactive = score below 0.9.
# Target: Estrogen receptor (Homo sapiens) (UniProt P03372)
# Assay: OT_ER_ERaERa_0480: Odyssey Thera (OT) 8-hour HEK293T Protein-Complementation Assay for Estrogen Receptor-alpha/-alpha Homodimer (AID 2283351);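 note: rise in fluorescence from reassembled reporter fragments on ERα LBD homodimer in nucleus or whole cell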
# In short: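 Read-out: fluorescence intensity rise relative to DMSO, nuclear for agonists, nuclear plus cytoplasmic for antagonists. Construct is the ERα LBD (aa 310-547) homodimer fragment-complementation pair, stably expressed in HEK293T; exposure 8 h.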
# Sequence of Estrogen receptor (Homo sapiens) (P03372 whole entry, looked up, the tested form may be a part): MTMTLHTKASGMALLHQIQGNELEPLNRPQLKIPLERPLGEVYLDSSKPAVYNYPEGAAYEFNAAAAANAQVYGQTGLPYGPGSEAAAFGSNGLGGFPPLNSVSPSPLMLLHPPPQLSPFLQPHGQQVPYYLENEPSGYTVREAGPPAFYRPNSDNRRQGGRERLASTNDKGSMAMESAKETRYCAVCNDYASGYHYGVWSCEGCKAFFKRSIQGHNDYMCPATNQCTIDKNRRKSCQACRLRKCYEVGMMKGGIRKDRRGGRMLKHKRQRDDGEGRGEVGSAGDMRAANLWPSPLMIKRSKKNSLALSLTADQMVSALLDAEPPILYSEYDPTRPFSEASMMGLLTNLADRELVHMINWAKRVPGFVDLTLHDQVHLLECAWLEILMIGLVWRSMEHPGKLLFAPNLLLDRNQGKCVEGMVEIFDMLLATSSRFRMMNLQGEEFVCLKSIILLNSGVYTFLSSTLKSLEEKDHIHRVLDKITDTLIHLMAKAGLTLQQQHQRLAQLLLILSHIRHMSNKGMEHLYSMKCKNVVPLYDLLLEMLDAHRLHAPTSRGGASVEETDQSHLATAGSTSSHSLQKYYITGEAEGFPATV
row,Compound,outcome
1,CCN(CC)c1ccccc1,inactive
2,CCOP(=S)(OCC)SCSCC,inactive
3,O=c1ssc(Cl)c1Cl,inactive
4,CCCCc1ccccc1,inactive
5,c1nc[nH]n1,inactive
6,COCCOCCO,inactive
7,O=[N+]([O-])c1ccccc1,inactive
8,CCNc1nc(Cl)nc(NC(C)(C)C)n1,inactive
9,CCOC(=O)c1ccccc1N,inactive
10,FC(F)(F)c1ccc(Cl)cc1,inactive
11,Cc1cccc(N)c1,inactive
12,Cc1ccc(O)cc1C,inactive
13,O=C(O)CF,inactive
14,O=C(O)C1C(C(=O)O)C2(Cl)C(Cl)=C(Cl)C1(Cl)C2(Cl)Cl (stereo not drawn),inactive
15,CCOS(=O)(=O)OCC,inactive
16,O=NN1CCCC1,inactive

row,Compound,outcome
1,[N-]=[N+]=[N-],inactive
2,CCCCN(CC)C(=O)SCCC,inactive
3,CCCCC(CC)COC(=O)c1c(Br)c(Br)c(Br)c(Br)c1C(=O)OCC(CC)CCCC (stereo not drawn),inactive
4,O=C(CBr)OCc1ccccc1,inactive
5,c1cc2c3c(cccc3c1)CC2,inactive
6,O=[N+]([O-])c1ccc(Cl)c(Cl)c1,inactive
7,ClC(Cl)c1ccccc1,inactive
8,OCC1CO1 (stereo not drawn),inactive
9,O=S1(=O)OCC2C(CO1)C1(Cl)C(Cl)=C(Cl)C2(Cl)C1(Cl)Cl (stereo not drawn),inactive
10,Cc1ccc(N)cc1N,inactive
11,c1ccc2c(c1)sc1ccccc12,inactive
12,Nc1ccc(Cl)cc1,inactive
13,COC(N)=O,inactive
14,CC(Cc1ccc(OCC(=O)O)cc1)NCC(O)c1csc(C(F)(F)F)n1 (stereo not drawn),inactive
15,CCCCOCC1CO1 (stereo not drawn),inactive

# Target: T1, Estrogen receptor (Homo sapiens) + Estrogen receptor beta (Homo sapiens) (UniProt P03372+Q92731)
# T1 sequence (P03372 whole entry, looked up): as the sequence (P03372 whole entry, looked up, the tested form may be a part) above
# T1 sequence (Q92731 whole entry, looked up): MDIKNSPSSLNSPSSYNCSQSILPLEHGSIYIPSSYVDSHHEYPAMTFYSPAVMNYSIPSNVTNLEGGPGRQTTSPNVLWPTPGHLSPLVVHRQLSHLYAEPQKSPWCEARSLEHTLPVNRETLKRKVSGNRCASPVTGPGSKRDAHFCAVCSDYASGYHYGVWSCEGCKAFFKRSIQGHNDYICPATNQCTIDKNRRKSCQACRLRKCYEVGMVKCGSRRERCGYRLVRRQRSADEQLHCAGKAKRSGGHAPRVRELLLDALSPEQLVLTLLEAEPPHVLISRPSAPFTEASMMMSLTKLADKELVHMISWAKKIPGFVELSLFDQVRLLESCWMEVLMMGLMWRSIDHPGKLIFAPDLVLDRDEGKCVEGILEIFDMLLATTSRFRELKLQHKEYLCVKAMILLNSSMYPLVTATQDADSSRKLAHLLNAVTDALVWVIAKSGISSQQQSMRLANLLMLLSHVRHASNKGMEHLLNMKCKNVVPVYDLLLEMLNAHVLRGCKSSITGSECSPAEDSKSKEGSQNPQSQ
# Assay: OT_ER_ERaERb_0480: Odyssey Thera (OT) 8-hour HEK293T Protein-Complementation Assay for Estrogen Receptor-alpha/-beta Heterodimer (AID 2283352)
# In short: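 HEK293T protein-fragment complementation assay of ER-alpha/ER-beta LBD heterodimerisation, read 8 h after dosing. Mean nuclear/cytoplasmic fluorescence intensity measured by laser scanning cytometry; gain of signal fitted relative to DMSO.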
row,Compound,outcome
1,CCN(CC)c1ccccc1,inactive
2,CCOP(=S)(OCC)SCSCC,inactive
3,CCCCc1ccccc1,inactive
4,c1nc[nH]n1,inactive
5,COCCOCCO,inactive
6,O=[N+]([O-])c1ccccc1,inactive
7,CCNc1nc(Cl)nc(NC(C)(C)C)n1,inactive
8,CCOC(=O)c1ccccc1N,inactive
9,Cc1ccc([N+](=O)[O-])cc1C,inactive
10,CCC1(c2ccccc2)C(=O)N=C(O)NC1=O (stereo not drawn),inactive
11,Cc1ccc(O)cc1C,inactive
12,O=C(O)CF,inactive
13,O=C(O)C1C(C(=O)O)C2(Cl)C(Cl)=C(Cl)C1(Cl)C2(Cl)Cl (stereo not drawn),inactive
14,CCOS(=O)(=O)OCC,inactive
15,O=NN1CCCC1,inactive
16,CCCCN(CC)C(=O)SCCC,inactive
17,CCCCC(CC)COC(=O)c1c(Br)c(Br)c(Br)c(Br)c1C(=O)OCC(CC)CCCC (stereo not drawn),inactive
18,O=C(CBr)OCc1ccccc1,inactive
19,c1cc2c3c(cccc3c1)CC2,inactive
20,CCOc1ccc(C(C)(C)COCc2cccc(Oc3ccccc3)c2)cc1,inactive
21,O=S1(=O)OCC2C(CO1)C1(Cl)C(Cl)=C(Cl)C2(Cl)C1(Cl)Cl (stereo not drawn),inactive
22,Cc1ccc(N)cc1N,inactive
23,COC(N)=O,inactive

# Target: Androgen Receptor/SRC-1 Co-activator, AR (gene 367) (UniProt P10275)
# Sequence (P10275 whole entry, looked up): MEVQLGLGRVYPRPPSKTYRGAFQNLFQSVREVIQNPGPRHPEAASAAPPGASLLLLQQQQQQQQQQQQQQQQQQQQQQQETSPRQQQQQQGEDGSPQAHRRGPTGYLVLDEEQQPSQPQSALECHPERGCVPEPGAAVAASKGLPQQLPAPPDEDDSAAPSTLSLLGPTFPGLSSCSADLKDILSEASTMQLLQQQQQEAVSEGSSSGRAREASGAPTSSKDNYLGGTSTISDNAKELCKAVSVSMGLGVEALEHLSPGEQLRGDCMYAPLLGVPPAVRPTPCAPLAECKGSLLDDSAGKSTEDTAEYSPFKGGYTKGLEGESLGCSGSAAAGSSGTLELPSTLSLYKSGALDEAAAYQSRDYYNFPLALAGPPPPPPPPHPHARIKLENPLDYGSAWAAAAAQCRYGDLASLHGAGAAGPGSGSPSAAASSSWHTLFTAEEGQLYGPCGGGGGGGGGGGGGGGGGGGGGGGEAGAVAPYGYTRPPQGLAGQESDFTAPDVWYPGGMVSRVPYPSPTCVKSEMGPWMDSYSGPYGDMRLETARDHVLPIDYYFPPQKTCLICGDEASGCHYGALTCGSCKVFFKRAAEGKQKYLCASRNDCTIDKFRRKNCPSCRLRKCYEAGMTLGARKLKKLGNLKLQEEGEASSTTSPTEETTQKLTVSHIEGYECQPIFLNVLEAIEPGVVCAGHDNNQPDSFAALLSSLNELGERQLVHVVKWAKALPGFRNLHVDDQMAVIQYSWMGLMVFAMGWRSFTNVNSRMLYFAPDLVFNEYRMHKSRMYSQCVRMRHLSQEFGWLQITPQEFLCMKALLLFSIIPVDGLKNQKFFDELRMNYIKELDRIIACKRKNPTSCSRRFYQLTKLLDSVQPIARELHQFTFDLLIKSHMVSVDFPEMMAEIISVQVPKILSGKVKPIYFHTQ
# Assay: OT_AR_ARSRC1_0960: Odyssey Thera (OT) 16-hour HEK293T Protein-Complementation Assay for Androgen Receptor/SRC-1 Co-activator (AID 2283353);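 note: actives raise the signal above DMSO so potency reflects increased AR and SRC-1 complex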
# In short: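 Readout: 488 nm nuclear-to-cytoplasmic fluorescence ratio from imaging of at least 400 cells per image, 16 h post-dose. Reporter is Venus YFP complementation between AR and SRC-1 fusions, stably expressed in HEK293T; activity scored upward relative to DMSO.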
row,Compound,outcome
1,CCN(CC)c1ccccc1,inactive
2,CCNc1nc(Cl)nc(NC(C)(C)C)n1,inactive
3,CC(C)(C)N(NC(=O)c1ccc(Cl)cc1)C(=O)c1ccccc1,inactive
4,[N-]=[N+]=[N-],inactive
5,CCCCN(CC)C(=O)SCCC,inactive
6,c1cc2c3c(cccc3c1)CC2,inactive

# Target: Androgen Receptor/SRC-1 Co-activator, AR (gene 367) (UniProt P10275)
# Assay: OT_AR_ARSRC1_0480: Odyssey Thera (OT) 8-hour HEK293T Protein-Complementation Assay for Androgen Receptor/SRC-1 Co-activator (AID 2283354);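 note: hits raise the complementation signal above DMSO so AC50 marks enhancers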
# In short: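 Split-Venus PCA, stable HEK293T, AR/SRC-1 fusions; 8 h exposure. Readout: 488nm N/C fluorescence ratio, ≥400 cells/image; fitted upward vs DMSO baseline.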
row,Compound,outcome
1,CCN(CC)c1ccccc1,inactive
2,CCNc1nc(Cl)nc(NC(C)(C)C)n1,inactive
3,CC(C)(C)N(NC(=O)c1ccc(Cl)cc1)C(=O)c1ccccc1,inactive

# Target: T1, Estrogen receptor (Homo sapiens) + Estrogen receptor beta (Homo sapiens)
# Assay: OT_ER_ERaERb_1440: Odyssey Thera (OT) 24-hour HEK293T Protein-Complementation Assay for Estrogen Receptor-alpha/-beta Homodimer (AID 2283356);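 note: heteromer of ER alpha and ER beta binding domains; hits raise reporter fluorescence and both agonists and antagonists give an increase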
# In short: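 HEK293T stably expressing a PCA of ER alpha LBD (aa 310-547) and ER beta LBD (aa 263-489). After 24 h compound exposure, mean fluorescence intensity in nucleus (agonists) or nucleus and cytoplasm (antagonists) measured by laser scanning cytometry versus vehicle.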
Compound,outcome,AC50
CCN(CC)c1ccccc1,inactive,–
CCOP(=S)(OCC)SCSCC,inactive,–
CCCCc1ccccc1,inactive,–
c1nc[nH]n1,inactive,–
O=[N+]([O-])c1ccccc1,inactive,–
CCNc1nc(Cl)nc(NC(C)(C)C)n1,inactive,–
CCOC(=O)c1ccccc1N,inactive,–
Cc1ccc([N+](=O)[O-])cc1C,inactive,–
FC(F)(F)c1ccc(Cl)cc1,inactive,–
CC(C)(C)N(NC(=O)c1ccc(Cl)cc1)C(=O)c1ccccc1,inactive,–
Cc1ccc(O)cc1C,inactive,–
O=C(O)CF,inactive,–
O=C(O)C1C(C(=O)O)C2(Cl)C(Cl)=C(Cl)C1(Cl)C2(Cl)Cl (stereo not drawn),inactive,–
CCOS(=O)(=O)OCC,inactive,–
O=NN1CCCC1,inactive,–
CCCCN(CC)C(=O)SCCC,inactive,–
CCCCC(CC)COC(=O)c1c(Br)c(Br)c(Br)c(Br)c1C(=O)OCC(CC)CCCC (stereo not drawn),inactive,–
O=C(CBr)OCc1ccccc1,inactive,–
c1cc2c3c(cccc3c1)CC2,inactive,–
CCOc1ccc(C(C)(C)COCc2cccc(Oc3ccccc3)c2)cc1,inactive,–
O=S1(=O)OCC2C(CO1)C1(Cl)C(Cl)=C(Cl)C2(Cl)C1(Cl)Cl (stereo not drawn),–,86.8 µM (active)
Cc1ccc(N)cc1N,inactive,–
COC(N)=O,inactive,–
CC(Cc1ccc(OCC(=O)O)cc1)NCC(O)c1csc(C(F)(F)F)n1 (stereo not drawn),inactive,–

# Target: Estrogen receptor beta (Homo sapiens) (UniProt Q92731)
# Sequence (Q92731 whole entry, looked up): as the sequence (Q92731 whole entry, looked up) above
# Assay: OT_ER_ERbERb_0480: Odyssey Thera (OT) 8-hour HEK293T Protein-Complementation Assay for Estrogen Receptor-beta/-beta Homodimer (AID 2283357);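 note: active means signal gain over DMSO baseline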
# In short: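 Homodimerization of ER-beta LBD measured by protein-fragment complementation in HEK293T; 8 h dosing; fixed, Draq5 counterstain; fluorescence intensity gain over DMSO baseline, positive fitting direction; laser scanning cytometry.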
row,Compound,outcome
1,CCN(CC)c1ccccc1,inactive
2,CCOP(=S)(OCC)SCSCC,inactive
3,O=c1ssc(Cl)c1Cl,inactive
4,CCCCc1ccccc1,inactive
5,c1nc[nH]n1,inactive
6,COCCOCCO,inactive
7,O=[N+]([O-])c1ccccc1,inactive
8,CCNc1nc(Cl)nc(NC(C)(C)C)n1,inactive
9,CCOC(=O)c1ccccc1N,inactive
10,Cc1ccc([N+](=O)[O-])cc1C,inactive
11,FC(F)(F)c1ccc(Cl)cc1,inactive
12,CC(C)(C)N(NC(=O)c1ccc(Cl)cc1)C(=O)c1ccccc1,inactive
13,CCC1(c2ccccc2)C(=O)N=C(O)NC1=O (stereo not drawn),inactive
14,Cc1ccc(O)cc1C,inactive
15,O=C(O)CF,inactive
16,O=C(O)C1C(C(=O)O)C2(Cl)C(Cl)=C(Cl)C1(Cl)C2(Cl)Cl (stereo not drawn),inactive
17,O=NN1CCCC1,inactive
18,CCCCN(CC)C(=O)SCCC,inactive
19,CCCCC(CC)COC(=O)c1c(Br)c(Br)c(Br)c(Br)c1C(=O)OCC(CC)CCCC (stereo not drawn),inactive
20,O=C(CBr)OCc1ccccc1,inactive
21,c1cc2c3c(cccc3c1)CC2,inactive
22,CCOc1ccc(C(C)(C)COCc2cccc(Oc3ccccc3)c2)cc1,inactive
23,O=S1(=O)OCC2C(CO1)C1(Cl)C(Cl)=C(Cl)C2(Cl)C1(Cl)Cl (stereo not drawn),inactive
24,Cc1ccc(N)cc1N,inactive
25,COC(N)=O,inactive
26,CC(Cc1ccc(OCC(=O)O)cc1)NCC(O)c1csc(C(F)(F)F)n1 (stereo not drawn),inactive
